For 39 compounds, inhibition of aggregation, nuclei count and inhibition results are on record in PubChem BioAssay.

The inhibition is the relative decrease from the control value, in per cent.

Activity calls are given as the source filed them.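 Rule for the calls, unless noted: active = visual image review flags a hit and inhibition of aggregation exceeds 20%; inconclusive = visual hit but inhibition at or below 20%; inactive = no hit on visual image review.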

The nature of one test: inhibitors of mutant huntingtin aggregation, primary screen, imaging, exon1htt(103Q)mCFP cells, high-content imaging (AID 483).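 For nuclei count: percent of the per-plate median nuclei count of sample wells.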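 Note: compound exposure lasted 3 days before fixation.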 The following applies: exon1htt(103Q)mCFP cell line, aggregate imaging, at 2 µM; inhibition of aggregation: stronger effect = higher value; nuclei count: measured here: cell count, toxicity.
For `Cn1c(COc2ccccc2)nnc1SCC(=O)Nc1ccc(N2CCOCC2)c(Cl)c1`, the inhibition of aggregation is -10.9% (inactive) and the nuclei count worked out at 102%.

On to `O=C(CSc1nnc(Cc2ccccc2)n1C1CCCCC1)N1CCOCC1`, for which the nuclei count came out at 104% and the inhibition of aggregation was 12.5% (inactive).

On to `C1=CC2CC1CC2CN1CCN(c2ccccc2)CC1` (stereo unspecified), for which the inhibition of aggregation is -19.6% (inactive) and the nuclei count stood at 114%.

Take `COc1ccc(-c2nnc(SCC#N)o2)cc1`: the inhibition of aggregation is 29.7% (active) and the nuclei count came out at 86%.

Turning to `CC(=O)Nc1ccc(N2CCN(Cc3ccccc3F)CC2)cc1`, the inhibition of aggregation was 12.1% (inactive) and the nuclei count stood at 102%.

Turning to `O=C1C2C3C=CC(C3)C2C(=O)N1CNc1ccc(O)cc1` (stereo unspecified), the nuclei count was 108% and the inhibition of aggregation is -9.8% (inactive).

Take `COc1cc2c(cc1OC)-c1cc(OCc3cccnc3)nc(=O)n1CC2`: the nuclei count came out at 96.1% and the inhibition of aggregation is -4.9% (inactive).

On to `Cc1cc2ncn(C(=O)N3CCOCC3)c2cc1C`, for which the inhibition of aggregation is 27.9% (inactive) and the nuclei count stood at 97.2%.

As to `COc1ccccc1N1CCN(C(=O)CCNS(=O)(=O)c2ccc3c(c2)CCC(=O)N3)CC1`, the inhibition of aggregation was -1.4% (inactive) and the nuclei count was 123%.

As for `CCOC(=O)c1cc(C)n(CCCN2CCOCC2)c1C`, the inhibition of aggregation is -5.8% (inactive) and the nuclei count was determined as 114%.

In the case of `CCCc1cc(=O)n2[nH]c(-c3ccc(Br)cc3)cc2n1`, the nuclei count turned out to be 98.8% and the inhibition of aggregation is -4.6% (inactive).

As for `CCCC1C(C#N)=C(N)Oc2n[nH]c(C(C)(C)C)c21` (stereo unspecified), the inhibition of aggregation is -30.2% (inactive) and the nuclei count worked out at 102%.

Consider `CCOC(=O)CSc1nnc(-c2cccnc2)n1Cc1ccccc1`, for which the inhibition of aggregation was 10.1% (inactive) and the nuclei count came out at 97.1%.

Consider `CCOc1ccccc1C(=O)NCCC(=O)O`, for which the inhibition of aggregation is -42.8% (inactive) and the nuclei count stood at 91.6%.

On to `CC(C(=O)Nc1ccccc1-c1ccccc1)N1CCN(C(=O)c2ccco2)CC1` (stereo unspecified), for which the inhibition of aggregation was 14% (inactive) and the nuclei count came out at 75%.

Regarding `CC(C)(C)n1ncc2c(=O)n(CC(=O)NCc3ccco3)cnc21`, the nuclei count is 104% and the inhibition of aggregation is -12.5% (inactive).

Consider `CCn1c(=O)cc(OCC(=O)Nc2cc(C)ccn2)c2ccccc21`, for which the inhibition of aggregation is -7.1% (inactive) and the nuclei count turned out to be 101%.

For `COc1ccc(CN2CC(C(=O)NCCCOC(C)C)CC2=O)cc1` (stereo unspecified), the inhibition of aggregation was -17.1% (inactive) and the nuclei count is 102%.

Consider `CCOC(=O)C1=C(CC)Nc2ccccc2N=C1NC(=O)Cn1cnc2ccccc2c1=O`, for which the nuclei count came to 117% and the inhibition of aggregation was 6.9% (inactive).

With `Cc1ccc(-n2ncc3c(=O)n(CC(=O)NC4CCCCC4)cnc32)cc1C`, the nuclei count was 96.7% and the inhibition of aggregation is 4.3% (inactive).

On to `N#Cc1c(/N=C/c2ccco2)sc2c1CCC2`, for which the nuclei count was 105% and the inhibition of aggregation was 0.6% (inactive).

As to `O=C(C1CCN(S(=O)(=O)Cc2ccccc2)CC1)N1CCN(c2ncccn2)CC1`, the inhibition of aggregation is 0.1% (inactive) and the nuclei count stood at 67%.

In the case of `COc1cccc(-c2nc(-c3ccc(NC(=O)Cc4ccccc4OC)cc3)no2)c1`, the inhibition of aggregation was -12.3% (inactive) and the nuclei count was determined as 95.4%.

`O=C(COc1ccc(Cl)cc1)Nc1nc(-c2cccs2)cs1`: the nuclei count was 110% and the inhibition of aggregation is -1.6% (inactive).

Take `COCCNC(=O)CN(C)S(=O)(=O)c1ccc2c(c1)OCCO2`: the inhibition of aggregation was -1.9% (inactive) and the nuclei count turned out to be 101%.

As to `O=C(Cn1c(=O)n(Cc2ccc3c(c2)OCO3)c(=O)c2ccccc21)N1CCCc2ccccc21`, the nuclei count turned out to be 87.9% and the inhibition of aggregation was -11.1% (inactive).

With `NC(=O)CSc1nnc(-c2ccc(O)cc2)n1Cc1ccco1`, the inhibition of aggregation was 18.6% (inactive) and the nuclei count came out at 98.1%.

For `COC(=O)Cc1[nH]nc2c1C(C1C=CCCC1)C(C#N)=C(N)O2` (stereo unspecified), the inhibition of aggregation was 7.6% (inactive) and the nuclei count was found to be 90.6%.

Turning to `N#Cc1c(-c2ccccc2)nc(SCc2nc(N)nc(N3CCCCC3)n2)[nH]c1=O`, the inhibition of aggregation was 13% (inactive) and the nuclei count was found to be 85.3%.

For the compound `CCn1c(SCC(=O)NCc2ccco2)nc2c(c1=O)SC(C)C2` (stereo unspecified), the nuclei count is 101% and the inhibition of aggregation was -2.9% (inactive).

Turning to `CCn1c(C)nc2cc(C(=O)OC(C(F)(F)C(F)F)C(F)(F)C(F)F)ccc21`, the inhibition of aggregation is 12.2% (inactive) and the nuclei count amounted to 91.2%.

On to `O=C(CCN1CCN(CCO)CC1)Nc1ccc(OCc2ccccc2)cc1`, for which the inhibition of aggregation was -5.1% (inactive) and the nuclei count came out at 98.3%.

On to `COc1ccc2c(c1)CCc1c(C(=O)N3CC4(C)CC3CC(C)(C)C4)noc1-2` (stereo unspecified), for which the inhibition of aggregation is 18.9% (inactive) and the nuclei count turned out to be 98.8%.

As to `Cc1cc(NC(=O)CCC(=O)N(CC2CCCO2)C(C(=O)NC2CCCC2)c2ccccc2C)no1` (stereo unspecified), the inhibition of aggregation is 26.9% (inactive) and the nuclei count is 63.6%.

For `COc1ccc2c(c1)CCc1c(C(=O)NCc3cccnc3)noc1-2`, the inhibition of aggregation was -6.5% (inactive) and the nuclei count was 103%.

On to `O=C(Nc1c(-c2ccccc2)nc2ccccn12)c1ccco1`, for which the inhibition of aggregation was 8.4% (inactive) and the nuclei count was 103%.

With `O=C(CCCC(=O)N(CC(=O)NC1CCCCC1)Cc1ccc2c(c1)OCO2)Nc1ccccn1`, the inhibition of aggregation was -3% (inactive) and the nuclei count is 91%.

As for `CCOC(=O)N1CCN(C(=O)C2c3cc(OC)c(OC)cc3C(=O)N3CCc4ccccc4C23)CC1` (stereo unspecified), the inhibition of aggregation was 13.5% (inactive) and the nuclei count amounted to 104%.

As for `COC(=O)Cc1csc(N)n1`, the inhibition of aggregation is 15% (inactive) and the nuclei count turned out to be 109%.

A further test can be described thus: inhibitors of E-selectin induction by TNFa, primary screen, imaging, HUVEC, immunofluorescence, MLSMR starter and 10KST1 sets (AID 487;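 active = visually confirmed hit in the image check and inhibition above 20%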;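 for inhibition: signal is fraction of cell area covered by stained E-selectin grains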;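 for nuclei count: 100% = median nuclei count of all wells on the same plate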). The settings on record: HUVEC TNFalpha-induced E-selectin immunofluorescence imaging, at 2 µM; inhibition: stronger effect = higher value; nuclei count: measured here: cell number, toxicity.
For the compound `Cn1c(COc2ccccc2)nnc1SCC(=O)Nc1ccc(N2CCOCC2)c(Cl)c1`, the nuclei count turned out to be 102% and the inhibition was -6.4% (inactive).

For the compound `O=C(CSc1nnc(Cc2ccccc2)n1C1CCCCC1)N1CCOCC1`, the nuclei count was found to be 113% and the inhibition is -264% (inactive).

`C1=CC2CC1CC2CN1CCN(c2ccccc2)CC1` (stereo unspecified): the inhibition was -37.7% (inactive) and the nuclei count was 100%.

`COc1ccc(-c2nnc(SCC#N)o2)cc1`: the nuclei count was found to be 102% and the inhibition was 24.6% (inactive).

In the case of `CC(=O)Nc1ccc(N2CCN(Cc3ccccc3F)CC2)cc1`, the inhibition is 34.5% (inactive) and the nuclei count was determined as 120%.

With `O=C1C2C3C=CC(C3)C2C(=O)N1CNc1ccc(O)cc1` (stereo unspecified), the nuclei count stood at 106% and the inhibition is 32.1% (inactive).

On to `COc1cc2c(cc1OC)-c1cc(OCc3cccnc3)nc(=O)n1CC2`, for which the nuclei count amounted to 116% and the inhibition is -49% (inactive).

For `Cc1cc2ncn(C(=O)N3CCOCC3)c2cc1C`, the nuclei count came out at 122% and the inhibition was -61.7% (inactive).

With `COc1ccccc1N1CCN(C(=O)CCNS(=O)(=O)c2ccc3c(c2)CCC(=O)N3)CC1`, the inhibition is -31.1% (inactive) and the nuclei count was found to be 102%.

Turning to `CCOC(=O)c1cc(C)n(CCCN2CCOCC2)c1C`, the inhibition was -162% (inactive) and the nuclei count came out at 109%.

Consider `CCCc1cc(=O)n2[nH]c(-c3ccc(Br)cc3)cc2n1`, for which the inhibition was -27.5% (inactive) and the nuclei count is 119%.

In the case of `CCCC1C(C#N)=C(N)Oc2n[nH]c(C(C)(C)C)c21` (stereo unspecified), the nuclei count stood at 115% and the inhibition is 26.6% (inactive).

`CCOC(=O)CSc1nnc(-c2cccnc2)n1Cc1ccccc1`: the nuclei count is 158% and the inhibition is -105% (inactive).

Take `CCOc1ccccc1C(=O)NCCC(=O)O`: the inhibition is 16% (inactive) and the nuclei count is 118%.

For `CC(C(=O)Nc1ccccc1-c1ccccc1)N1CCN(C(=O)c2ccco2)CC1` (stereo unspecified), the inhibition was -63.4% (inactive) and the nuclei count worked out at 97.9%.

Take `CC(C)(C)n1ncc2c(=O)n(CC(=O)NCc3ccco3)cnc21`: the inhibition was 4.2% (inactive) and the nuclei count was found to be 112%.

Regarding `CCn1c(=O)cc(OCC(=O)Nc2cc(C)ccn2)c2ccccc21`, the inhibition was -11.5% (inactive) and the nuclei count was found to be 126%.

Take `COc1ccc(CN2CC(C(=O)NCCCOC(C)C)CC2=O)cc1` (stereo unspecified): the nuclei count came to 122% and the inhibition is -63.4% (inactive).

Regarding `CCOC(=O)C1=C(CC)Nc2ccccc2N=C1NC(=O)Cn1cnc2ccccc2c1=O`, the inhibition was -28.7% (inactive) and the nuclei count amounted to 123%.

For the compound `Cc1ccc(-n2ncc3c(=O)n(CC(=O)NC4CCCCC4)cnc32)cc1C`, the nuclei count was 106% and the inhibition was -3.3% (inactive).

On to `N#Cc1c(/N=C/c2ccco2)sc2c1CCC2`, for which the inhibition was -12.4% (inactive) and the nuclei count amounted to 104%.

In the case of `O=C(C1CCN(S(=O)(=O)Cc2ccccc2)CC1)N1CCN(c2ncccn2)CC1`, the nuclei count is 96.8% and the inhibition was 34.3% (inactive).

As to `COc1cccc(-c2nc(-c3ccc(NC(=O)Cc4ccccc4OC)cc3)no2)c1`, the inhibition was -68.2% (inactive) and the nuclei count was determined as 116%.

With `O=C(COc1ccc(Cl)cc1)Nc1nc(-c2cccs2)cs1`, the inhibition is -32.4% (inactive) and the nuclei count was determined as 114%.

For the compound `COCCNC(=O)CN(C)S(=O)(=O)c1ccc2c(c1)OCCO2`, the nuclei count stood at 108% and the inhibition was -59.8% (inactive).

Regarding `O=C(Cn1c(=O)n(Cc2ccc3c(c2)OCO3)c(=O)c2ccccc21)N1CCCc2ccccc21`, the nuclei count worked out at 109% and the inhibition is -22.2% (inactive).

`NC(=O)CSc1nnc(-c2ccc(O)cc2)n1Cc1ccco1`: the nuclei count came out at 93.2% and the inhibition is -112% (inactive).

Turning to `COC(=O)Cc1[nH]nc2c1C(C1C=CCCC1)C(C#N)=C(N)O2` (stereo unspecified), the nuclei count is 117% and the inhibition was -0.2% (inactive).

In the case of `N#Cc1c(-c2ccccc2)nc(SCc2nc(N)nc(N3CCCCC3)n2)[nH]c1=O`, the inhibition was -20.8% (inactive) and the nuclei count was 97.8%.

For `CCn1c(SCC(=O)NCc2ccco2)nc2c(c1=O)SC(C)C2` (stereo unspecified), the nuclei count amounted to 115% and the inhibition is -14.8% (inactive).

Consider `CCn1c(C)nc2cc(C(=O)OC(C(F)(F)C(F)F)C(F)(F)C(F)F)ccc21`, for which the inhibition was -20.9% (inactive) and the nuclei count is 93.6%.

Regarding `O=C(CCN1CCN(CCO)CC1)Nc1ccc(OCc2ccccc2)cc1`, the inhibition is -29.4% (inactive) and the nuclei count is 105%.

Consider `COc1ccc2c(c1)CCc1c(C(=O)N3CC4(C)CC3CC(C)(C)C4)noc1-2` (stereo unspecified), for which the nuclei count was 104% and the inhibition is -59% (inactive).

Consider `Cc1cc(NC(=O)CCC(=O)N(CC2CCCO2)C(C(=O)NC2CCCC2)c2ccccc2C)no1` (stereo unspecified), for which the nuclei count was 117% and the inhibition is -106% (inactive).

`COc1ccc2c(c1)CCc1c(C(=O)NCc3cccnc3)noc1-2`: the inhibition is -85.6% (inactive) and the nuclei count was 89.1%.

In the case of `O=C(Nc1c(-c2ccccc2)nc2ccccn12)c1ccco1`, the nuclei count came out at 109% and the inhibition is 13.2% (inactive).

For the compound `O=C(CCCC(=O)N(CC(=O)NC1CCCCC1)Cc1ccc2c(c1)OCO2)Nc1ccccn1`, the nuclei count worked out at 110% and the inhibition is -237% (inactive).

With `CCOC(=O)N1CCN(C(=O)C2c3cc(OC)c(OC)cc3C(=O)N3CCc4ccccc4C23)CC1` (stereo unspecified), the inhibition is 6.9% (inactive) and the nuclei count turned out to be 102%.

In the case of `COC(=O)Cc1csc(N)n1`, the inhibition was -54.5% (inactive) and the nuclei count amounted to 122%.
